How the values were obtained:
Assay in all cases: DAPPL (digital affinity profiling via proximity ligation, sequencing); 10 mM Tris-HCl pH 7.5, 50 mM NaCl, 1 mM DTT, 4% glycerol, room temperature, 30 min; GST-TFs on glutathione beads, 16-mer random dsDNA library, 0.1% formaldehyde crosslink after washing; high values mean tight binding
ETV5 = ETV5 (Homo sapiens, UniProt P41161 1-510); settings: protein: recombinant; tags: N-terminal GST; dsDNA, one strand shown
Outline: (§1)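 Binding signal is each hexamer's read frequency for a factor divided by its frequency in the tag-only sample. The factors were GST-fused human transcription factors from yeast, captured on glutathione beads, DNA-barcoded and pooled with that sample. Pools were incubated with 200 nmole of a random double-stranded 16-mer DNA library in Tris/NaCl/DTT/glycerol buffer at room temperature for 30 min, then washed, crosslinked with 0.1% formaldehyde, proximity-ligated with BsaI/T4 ligase (1 h, 37 °C), PCR-amplified and sequenced on an Illumina NextSeq500.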

HSF1 = HSF1 (Homo sapiens, UniProt Q00613 1-529); settings: protein: recombinant; tags: N-terminal GST; chain copies: 3; dsDNA, one strand shown
HSF1, sequence (Q00613 whole entry): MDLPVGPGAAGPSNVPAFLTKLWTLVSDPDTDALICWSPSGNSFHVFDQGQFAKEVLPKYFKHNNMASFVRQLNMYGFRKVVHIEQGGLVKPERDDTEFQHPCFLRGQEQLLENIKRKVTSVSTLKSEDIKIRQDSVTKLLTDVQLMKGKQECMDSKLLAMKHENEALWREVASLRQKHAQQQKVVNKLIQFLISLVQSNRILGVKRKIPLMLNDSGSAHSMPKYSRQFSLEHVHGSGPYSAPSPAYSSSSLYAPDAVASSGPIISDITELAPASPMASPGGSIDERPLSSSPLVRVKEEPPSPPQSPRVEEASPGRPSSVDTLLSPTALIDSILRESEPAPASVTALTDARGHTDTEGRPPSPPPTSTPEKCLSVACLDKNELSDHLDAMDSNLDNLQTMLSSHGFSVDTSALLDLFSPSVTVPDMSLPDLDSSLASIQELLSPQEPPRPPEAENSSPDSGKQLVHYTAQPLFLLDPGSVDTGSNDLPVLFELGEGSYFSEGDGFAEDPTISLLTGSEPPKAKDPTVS
Outline: as §1

ELK4 = biological target: T1, ELK4 (Homo sapiens, UniProt P28324-2 1-405); settings: protein: recombinant; tags: N-terminal GST; dsDNA, one strand shown
T1 sequence: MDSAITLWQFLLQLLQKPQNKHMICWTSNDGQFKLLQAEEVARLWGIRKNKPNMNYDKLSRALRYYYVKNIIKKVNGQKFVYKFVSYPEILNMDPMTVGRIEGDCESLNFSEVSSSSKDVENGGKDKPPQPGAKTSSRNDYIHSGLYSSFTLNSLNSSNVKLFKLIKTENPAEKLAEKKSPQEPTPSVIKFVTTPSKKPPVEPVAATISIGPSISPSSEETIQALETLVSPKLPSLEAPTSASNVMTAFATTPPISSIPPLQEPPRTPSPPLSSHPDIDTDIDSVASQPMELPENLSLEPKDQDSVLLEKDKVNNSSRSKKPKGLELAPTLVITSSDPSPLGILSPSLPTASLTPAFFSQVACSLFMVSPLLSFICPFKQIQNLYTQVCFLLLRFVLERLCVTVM
Outline: as §1

ELF3 = biological target: T2, ELF3 (Homo sapiens, UniProt P78545 1-371); settings: protein: recombinant; tags: N-terminal GST; dsDNA, one strand shown
T2 sequence: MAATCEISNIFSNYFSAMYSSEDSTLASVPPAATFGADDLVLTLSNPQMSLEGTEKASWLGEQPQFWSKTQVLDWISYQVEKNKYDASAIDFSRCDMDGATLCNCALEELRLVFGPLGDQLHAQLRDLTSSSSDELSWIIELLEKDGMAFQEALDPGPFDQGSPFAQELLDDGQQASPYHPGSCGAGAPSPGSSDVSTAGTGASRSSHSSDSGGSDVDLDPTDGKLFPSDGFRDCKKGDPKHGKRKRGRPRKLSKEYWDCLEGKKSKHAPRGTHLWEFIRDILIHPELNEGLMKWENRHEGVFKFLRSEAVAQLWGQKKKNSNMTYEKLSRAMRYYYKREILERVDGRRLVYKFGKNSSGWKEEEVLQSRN
Outline: as §1

CRX = CRX (Homo sapiens, UniProt O43186 1-299); settings: protein: recombinant; tags: N-terminal GST; dsDNA, one strand shown
CRX, sequence (O43186 whole entry): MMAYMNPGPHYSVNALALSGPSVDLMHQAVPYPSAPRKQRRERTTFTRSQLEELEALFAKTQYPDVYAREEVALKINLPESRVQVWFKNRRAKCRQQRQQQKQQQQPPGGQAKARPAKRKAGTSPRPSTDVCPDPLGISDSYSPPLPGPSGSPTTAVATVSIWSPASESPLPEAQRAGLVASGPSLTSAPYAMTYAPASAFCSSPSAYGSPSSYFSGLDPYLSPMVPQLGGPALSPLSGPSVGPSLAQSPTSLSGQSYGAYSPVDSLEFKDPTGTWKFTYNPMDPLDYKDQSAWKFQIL
Outline: as §1

ERF = biological target: T3, ERF (Homo sapiens, UniProt P50548 1-548); settings: protein: recombinant; tags: N-terminal GST; dsDNA, one strand shown
T3 sequence: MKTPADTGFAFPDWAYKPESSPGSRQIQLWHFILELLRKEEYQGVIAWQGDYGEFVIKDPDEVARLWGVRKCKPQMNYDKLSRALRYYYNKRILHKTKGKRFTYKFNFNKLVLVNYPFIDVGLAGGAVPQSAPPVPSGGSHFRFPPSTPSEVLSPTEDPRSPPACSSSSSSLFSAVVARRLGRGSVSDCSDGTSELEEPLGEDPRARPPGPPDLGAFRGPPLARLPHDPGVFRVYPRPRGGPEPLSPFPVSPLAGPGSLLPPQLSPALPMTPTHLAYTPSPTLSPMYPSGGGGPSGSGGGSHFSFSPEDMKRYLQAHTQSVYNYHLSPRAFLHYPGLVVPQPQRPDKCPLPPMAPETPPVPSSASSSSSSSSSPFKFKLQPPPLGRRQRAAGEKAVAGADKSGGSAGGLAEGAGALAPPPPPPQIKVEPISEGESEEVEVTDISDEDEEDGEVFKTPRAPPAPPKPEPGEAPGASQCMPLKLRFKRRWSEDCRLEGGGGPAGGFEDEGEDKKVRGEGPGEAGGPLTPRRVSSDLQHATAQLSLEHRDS
Outline: as §1

ETS2 = biological target: T4, ETS2 (Homo sapiens, UniProt P15036 1-469); settings: protein: recombinant; tags: N-terminal GST; dsDNA, one strand shown
T4 sequence: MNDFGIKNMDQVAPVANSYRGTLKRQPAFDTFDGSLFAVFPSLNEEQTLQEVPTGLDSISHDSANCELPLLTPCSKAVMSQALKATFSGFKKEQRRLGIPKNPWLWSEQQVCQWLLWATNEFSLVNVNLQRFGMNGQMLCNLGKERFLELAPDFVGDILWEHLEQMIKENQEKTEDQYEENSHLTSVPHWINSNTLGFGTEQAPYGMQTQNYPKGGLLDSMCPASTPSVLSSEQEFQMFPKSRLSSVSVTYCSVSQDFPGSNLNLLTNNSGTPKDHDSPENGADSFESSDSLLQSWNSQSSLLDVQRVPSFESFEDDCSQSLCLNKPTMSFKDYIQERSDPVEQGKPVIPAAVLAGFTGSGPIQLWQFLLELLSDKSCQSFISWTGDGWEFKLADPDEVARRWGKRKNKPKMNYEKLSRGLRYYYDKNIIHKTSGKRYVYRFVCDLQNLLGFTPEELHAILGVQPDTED
Outline: as §1

SPDEF = biological target: T5, SPDEF (Homo sapiens, UniProt O95238 1-335); settings: protein: recombinant; tags: N-terminal GST; dsDNA, one strand shown
T5 sequence: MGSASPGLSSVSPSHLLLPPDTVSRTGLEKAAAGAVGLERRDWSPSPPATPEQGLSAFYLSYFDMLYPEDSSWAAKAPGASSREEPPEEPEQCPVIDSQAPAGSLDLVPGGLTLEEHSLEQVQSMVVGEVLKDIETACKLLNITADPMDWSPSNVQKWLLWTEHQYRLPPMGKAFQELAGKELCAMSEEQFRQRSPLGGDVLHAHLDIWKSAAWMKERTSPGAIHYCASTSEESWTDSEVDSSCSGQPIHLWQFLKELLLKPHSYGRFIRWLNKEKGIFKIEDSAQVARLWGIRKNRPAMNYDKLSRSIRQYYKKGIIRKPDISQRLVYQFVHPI
Outline: as §1

FEV = biological target: T6, FEV (Homo sapiens, UniProt Q99581 1-238); settings: protein: recombinant; tags: N-terminal GST; dsDNA, one strand shown
T6 sequence: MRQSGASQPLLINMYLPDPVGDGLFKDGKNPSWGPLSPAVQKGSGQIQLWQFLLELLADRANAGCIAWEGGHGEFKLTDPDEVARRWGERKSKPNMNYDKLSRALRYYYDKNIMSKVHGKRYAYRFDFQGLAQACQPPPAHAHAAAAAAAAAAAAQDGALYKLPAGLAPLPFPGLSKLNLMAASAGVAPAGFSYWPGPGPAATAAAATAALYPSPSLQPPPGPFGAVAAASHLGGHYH
Outline: as §1

SPIC = biological target: T7, SPIC (Homo sapiens, UniProt Q8N5J4 1-248); settings: protein: recombinant; tags: N-terminal GST; dsDNA, one strand shown
T7 sequence: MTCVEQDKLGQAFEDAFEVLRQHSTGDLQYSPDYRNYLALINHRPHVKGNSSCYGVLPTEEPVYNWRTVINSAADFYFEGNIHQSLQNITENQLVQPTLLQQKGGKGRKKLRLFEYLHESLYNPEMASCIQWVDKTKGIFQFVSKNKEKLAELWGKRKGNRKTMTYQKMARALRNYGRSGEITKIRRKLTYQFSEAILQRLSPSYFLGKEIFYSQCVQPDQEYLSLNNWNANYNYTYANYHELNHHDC
Outline: as §1

ELF4 = ELF4 (Homo sapiens, UniProt Q99607 1-663); settings: protein: recombinant; tags: N-terminal GST; dsDNA, one strand shown
ELF4, sequence (Q99607 whole entry): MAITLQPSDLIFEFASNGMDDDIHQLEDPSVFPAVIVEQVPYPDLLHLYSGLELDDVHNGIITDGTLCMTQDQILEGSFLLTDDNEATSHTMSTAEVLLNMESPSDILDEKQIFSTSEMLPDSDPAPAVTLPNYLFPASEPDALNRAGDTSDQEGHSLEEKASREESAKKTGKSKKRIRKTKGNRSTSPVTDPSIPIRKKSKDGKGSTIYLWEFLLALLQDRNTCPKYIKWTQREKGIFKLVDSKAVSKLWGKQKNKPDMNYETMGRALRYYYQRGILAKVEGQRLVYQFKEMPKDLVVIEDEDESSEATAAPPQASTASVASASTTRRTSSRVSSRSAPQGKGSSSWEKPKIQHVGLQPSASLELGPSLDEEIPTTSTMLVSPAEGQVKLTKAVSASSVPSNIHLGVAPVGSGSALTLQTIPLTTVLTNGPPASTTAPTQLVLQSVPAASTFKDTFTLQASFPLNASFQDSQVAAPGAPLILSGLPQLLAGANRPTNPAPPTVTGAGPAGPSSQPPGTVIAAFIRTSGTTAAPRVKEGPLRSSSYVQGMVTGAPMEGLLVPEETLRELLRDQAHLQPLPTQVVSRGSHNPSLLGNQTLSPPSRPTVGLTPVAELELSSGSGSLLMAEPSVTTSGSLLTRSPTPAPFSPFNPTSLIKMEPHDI
Outline: as §1

ETV2 = biological target: T8, ETV2 (Homo sapiens, UniProt O00321 1-342); settings: protein: recombinant; tags: N-terminal GST; dsDNA, one strand shown
T8 sequence: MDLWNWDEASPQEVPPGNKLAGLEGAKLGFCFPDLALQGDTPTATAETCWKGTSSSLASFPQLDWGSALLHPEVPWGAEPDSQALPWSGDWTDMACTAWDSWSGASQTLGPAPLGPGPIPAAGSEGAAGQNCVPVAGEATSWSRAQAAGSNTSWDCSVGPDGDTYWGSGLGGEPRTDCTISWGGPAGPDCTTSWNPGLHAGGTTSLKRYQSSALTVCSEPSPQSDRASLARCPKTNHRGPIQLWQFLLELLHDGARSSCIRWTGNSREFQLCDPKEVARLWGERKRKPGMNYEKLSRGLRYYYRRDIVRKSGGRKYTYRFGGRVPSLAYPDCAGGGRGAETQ
Outline: as §1

ETV1 = ETV1 (Homo sapiens, UniProt P50549 1-477); settings: protein: recombinant; tags: N-terminal GST; dsDNA, one strand shown
ETV1, sequence (P50549 whole entry): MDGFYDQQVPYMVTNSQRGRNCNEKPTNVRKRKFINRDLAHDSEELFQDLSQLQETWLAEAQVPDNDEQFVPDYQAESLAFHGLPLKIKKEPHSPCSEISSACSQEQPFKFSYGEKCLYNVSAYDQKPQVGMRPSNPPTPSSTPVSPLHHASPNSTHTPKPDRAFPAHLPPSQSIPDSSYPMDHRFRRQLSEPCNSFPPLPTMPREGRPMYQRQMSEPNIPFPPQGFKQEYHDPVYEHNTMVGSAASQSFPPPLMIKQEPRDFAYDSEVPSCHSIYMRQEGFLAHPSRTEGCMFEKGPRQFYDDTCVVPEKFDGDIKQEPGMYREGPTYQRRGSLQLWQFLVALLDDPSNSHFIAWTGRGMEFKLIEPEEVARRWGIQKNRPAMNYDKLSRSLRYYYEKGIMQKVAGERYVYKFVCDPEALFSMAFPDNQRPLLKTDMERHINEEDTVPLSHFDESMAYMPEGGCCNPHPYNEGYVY
Outline: as §1

ETV3L = biological target: T9, ETV3L (Homo sapiens, UniProt Q6ZN32 1-361); settings: protein: recombinant; tags: N-terminal GST; dsDNA, one strand shown
T9 sequence: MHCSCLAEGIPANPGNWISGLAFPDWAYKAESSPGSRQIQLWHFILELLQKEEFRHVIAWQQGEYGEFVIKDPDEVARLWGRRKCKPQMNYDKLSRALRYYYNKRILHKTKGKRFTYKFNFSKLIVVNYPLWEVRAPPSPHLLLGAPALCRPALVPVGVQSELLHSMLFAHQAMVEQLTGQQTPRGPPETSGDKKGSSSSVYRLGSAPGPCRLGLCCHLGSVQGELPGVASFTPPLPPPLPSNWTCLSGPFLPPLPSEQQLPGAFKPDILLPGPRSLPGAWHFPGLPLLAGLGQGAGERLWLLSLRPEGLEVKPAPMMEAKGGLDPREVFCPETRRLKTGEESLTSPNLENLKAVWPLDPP
Outline: as §1

ETV7 = biological target: T10, ETV7 (Homo sapiens, UniProt Q9Y603 1-341); settings: protein: recombinant; tags: N-terminal GST; dsDNA, one strand shown
T10 sequence: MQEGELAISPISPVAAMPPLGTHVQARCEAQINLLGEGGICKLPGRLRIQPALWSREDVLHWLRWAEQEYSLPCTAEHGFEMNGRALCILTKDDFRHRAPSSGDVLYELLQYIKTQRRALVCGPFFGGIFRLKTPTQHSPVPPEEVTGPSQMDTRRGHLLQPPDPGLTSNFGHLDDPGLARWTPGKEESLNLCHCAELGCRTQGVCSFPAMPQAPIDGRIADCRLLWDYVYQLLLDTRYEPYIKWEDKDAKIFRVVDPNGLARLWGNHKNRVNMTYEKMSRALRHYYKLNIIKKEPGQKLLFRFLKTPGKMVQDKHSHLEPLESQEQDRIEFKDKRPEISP
Outline: as §1

ELF5 = biological target: T11, ELF5 (Homo sapiens, UniProt Q9UKW6-2 1-255); settings: protein: recombinant; tags: N-terminal GST; dsDNA, one strand shown
T11 sequence: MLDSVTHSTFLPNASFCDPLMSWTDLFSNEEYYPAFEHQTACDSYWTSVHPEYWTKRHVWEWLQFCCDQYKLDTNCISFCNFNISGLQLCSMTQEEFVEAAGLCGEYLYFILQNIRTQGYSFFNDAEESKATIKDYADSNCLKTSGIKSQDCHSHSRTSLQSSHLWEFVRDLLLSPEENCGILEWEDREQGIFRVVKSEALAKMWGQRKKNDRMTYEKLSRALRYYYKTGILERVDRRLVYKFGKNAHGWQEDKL
Outline: as §1

ETV3 = biological target: T12, ETV3 (Homo sapiens, UniProt P41162-2 1-143); settings: protein: recombinant; tags: N-terminal GST; dsDNA, one strand shown
T12 sequence: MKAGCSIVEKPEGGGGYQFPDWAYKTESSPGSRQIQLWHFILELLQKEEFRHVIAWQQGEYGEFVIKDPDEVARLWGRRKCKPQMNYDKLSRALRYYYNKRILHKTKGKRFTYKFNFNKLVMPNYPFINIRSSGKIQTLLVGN
Outline: as §1

ETV6 = ETV6 (Homo sapiens, UniProt P41212 1-452); settings: protein: recombinant; tags: N-terminal GST; dsDNA, one strand shown
ETV6, sequence (P41212 whole entry): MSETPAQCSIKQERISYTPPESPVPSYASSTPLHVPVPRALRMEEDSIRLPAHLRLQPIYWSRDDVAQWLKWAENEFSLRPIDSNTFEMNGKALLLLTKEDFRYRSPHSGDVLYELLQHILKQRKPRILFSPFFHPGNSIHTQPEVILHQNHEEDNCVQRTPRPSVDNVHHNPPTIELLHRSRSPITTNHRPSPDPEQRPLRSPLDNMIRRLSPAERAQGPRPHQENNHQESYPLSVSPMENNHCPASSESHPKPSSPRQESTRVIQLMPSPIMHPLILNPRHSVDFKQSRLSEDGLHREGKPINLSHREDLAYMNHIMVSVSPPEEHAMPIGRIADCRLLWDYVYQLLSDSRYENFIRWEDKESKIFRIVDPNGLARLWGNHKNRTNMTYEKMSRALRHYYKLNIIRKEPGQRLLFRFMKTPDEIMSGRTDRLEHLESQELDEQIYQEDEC
Outline: as §1

ETV5, sequence (P41161 whole entry, the tested form may be a part): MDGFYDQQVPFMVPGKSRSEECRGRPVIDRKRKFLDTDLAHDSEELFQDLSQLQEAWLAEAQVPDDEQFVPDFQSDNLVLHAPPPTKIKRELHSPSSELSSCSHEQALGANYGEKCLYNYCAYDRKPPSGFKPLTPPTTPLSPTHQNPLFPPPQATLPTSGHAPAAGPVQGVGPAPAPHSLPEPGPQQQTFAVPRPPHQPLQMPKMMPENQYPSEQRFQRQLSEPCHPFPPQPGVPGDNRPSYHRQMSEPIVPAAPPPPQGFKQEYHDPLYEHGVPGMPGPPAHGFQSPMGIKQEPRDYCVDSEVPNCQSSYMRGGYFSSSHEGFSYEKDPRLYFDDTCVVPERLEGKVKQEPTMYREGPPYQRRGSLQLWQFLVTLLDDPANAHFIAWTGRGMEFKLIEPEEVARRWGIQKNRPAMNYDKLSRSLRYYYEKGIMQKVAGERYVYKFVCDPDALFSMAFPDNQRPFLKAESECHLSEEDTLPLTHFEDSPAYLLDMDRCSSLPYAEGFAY

Row | Sequence | binding signal (ETV5) | binding signal (HSF1) | binding signal (ELK4) | binding signal (ELF3) | binding signal (CRX) | binding signal (ERF) | binding signal (ETS2) | binding signal (SPDEF) | binding signal (FEV) | binding signal (SPIC) | binding signal (ELF4) | binding signal (ETV2) | binding signal (ETV1) | binding signal (ETV3L) | binding signal (ETV7) | binding signal (ELF5) | binding signal (ETV3) | binding signal (ETV6)
1 | CCTAGA | 1.01 fold enrichment (6-mer frequency, TF over GST control) | 1.88 fold enrichment (6-mer frequency, TF over GST control) | 1.07 fold enrichment (6-mer frequency, TF over GST control) | 1.12 fold enrichment (6-mer frequency, TF over GST control) | 1.22 fold enrichment (6-mer frequency, TF over GST control) | 1.05 fold enrichment (6-mer frequency, TF over GST control) | 1.05 fold enrichment (6-mer frequency, TF over GST control) | 1.01 fold enrichment (6-mer frequency, TF over GST control) |  |  |  |  |  |  |  |  |  | 
2 | GGATAT | 1.71 fold enrichment (6-mer frequency, TF over GST control) |  | 1.48 fold enrichment (6-mer frequency, TF over GST control) | 1.78 fold enrichment (6-mer frequency, TF over GST control) | 1.09 fold enrichment (6-mer frequency, TF over GST control) | 1.62 fold enrichment (6-mer frequency, TF over GST control) | 1.66 fold enrichment (6-mer frequency, TF over GST control) | 2.38 fold enrichment (6-mer frequency, TF over GST control) | 3.83 fold enrichment (6-mer frequency, TF over GST control) | 1.53 fold enrichment (6-mer frequency, TF over GST control) | 1.38 fold enrichment (6-mer frequency, TF over GST control) | 1.55 fold enrichment (6-mer frequency, TF over GST control) | 1.62 fold enrichment (6-mer frequency, TF over GST control) | 1.55 fold enrichment (6-mer frequency, TF over GST control) | 1.48 fold enrichment (6-mer frequency, TF over GST control) | 1.92 fold enrichment (6-mer frequency, TF over GST control) | 1.71 fold enrichment (6-mer frequency, TF over GST control) | 1.6 fold enrichment (6-mer frequency, TF over GST control)

Reference: paper PMC7862700, “An all-to-all approach to the identification of sequence-specific readers for epigenetic DNA modifications on cytosine”
